According to the supplement of paper PMC7366291:
Counter-ions that a name gives are not always drawn. ± gives the standard deviation or the standard deviation of the averaged measurements.

Key:
Conditions in all cases: 25 µM; exposure: 24-48 hpf
[1] = system: Danio rerio Tg(wt1b:EGFP) embryo, pronephros; assay: glomerular separation, fold change vs DMSO control; higher = glomeruli further apart (abnormal)
Method in brief: (§1)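 Dechorionated Tg(wt1b:EGFP) zebrafish embryos were kept from 24 to 48 hpf at 28.5°C in HEPES-buffered E3 containing 0.003% PTU, 0.5% DMSO and 25 μM compound. The pronephroi were then imaged from the dorsal side in agarose-filled 96-well plates at 470 nm with 10 z-slices, and 16 reference points were placed by hand on maximum projections in Fiji so that a macro could calculate distances and angles. Values lying more than 2 SD from the mean of a feature were discarded. Every feature is given as a fold change against the mean of DMSO-treated embryos from the same day.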

[2] = system: Danio rerio Tg(wt1b:EGFP) embryo, pronephros; assay: glomerular width (mean of left and right), fold change vs DMSO control; higher = wider glomerulus
Method in brief: as §1

[3] = system: Danio rerio Tg(wt1b:EGFP) embryo, pronephros; assay: fraction of imaged embryos annotated as normal kidney; higher = less nephrotoxic; extreme values may be limits of the assay
Method in brief: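 From 24 to 48 hpf at 28.5°C, dechorionated Tg(wt1b:EGFP) zebrafish embryos in 12-well plates were kept in 5 mM HEPES-buffered E3 with 0.003% PTU, 0.5% DMSO and 25 μM compound. Pronephroi were imaged by widefield fluorescence at 470 nm and judged by eye from maximum projections. Reported is the proportion of embryos per treatment in the normal-kidney category.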

[4] = system: Danio rerio Tg(wt1b:EGFP) embryo, pronephros; assay: pronephric angle neck segment to proximal convoluted tubule (mean of left and right), fold change vs DMSO control; higher = larger pronephric angle
Method in brief: as §1

| Structure (SMILES) | glomerular separation [1] | glomerular width [2] | fraction of imaged embryos annotated as normal kidney [3] | pronephric angle neck segment [4] |
| --- | --- | --- | --- | --- |
| C[C@H]1NC(=O)NC1=O [Methylhydantoin-5-(D)] | 0.867 ± 0.33 | 0.991 ± 0.011 | 0.917 | 1.02 ± 0.02 |
| CN1C2CCCC1CC(NC(=O)c1nn(C)c3ccccc13)C2 (stereo not given) [Granisetron] | 0.791 ± 0.23 | 0.98 ± 0.024 | 0.917 | 1.04 ± 0.015 |
| c1ccc(CNc2ncnc3nc[nH]c23)cc1 [Aminopurine, 6-benzyl] | 1.17 ± 0.43 | 1.01 ± 0.042 | 0.667 | 1.02 ± 0.019 |
| CCCCC1=NC2(CCCC2)C(=O)N1Cc1ccc(-c2ccccc2-c2nnn[nH]2)cc1 [Irbesartan] | 3.04 ± 1.1 | 0.56 ± 0.11 | 0.75 | 1.1 ± 0.022 |
| C[C@H](N)[C@H](O)c1cccc(O)c1 [Metaraminol bitartrate] | 0.797 ± 0.44 | 0.961 ± 0.083 | 0.667 | 0.771 ± 0.017 |
| NC(=O)OCC(O)COc1ccc(Cl)cc1 (stereo not given) [Chlorphensin carbamate] | 0.973 ± 0.47 | 0.982 ± 0.071 | 0.833 | 1.12 ± 0.099 |
| N[C@H]1CONC1=O [(S)-(-)-Cycloserine] | 0.898 ± 0.5 | 0.892 ± 0.011 | 0.5 | 1.025 ± 0.0084 |
| CC(=O)O[C@]1(C(C)=O)CC[C@H]2[C@@H]3C=C(Cl)C4=CC(=O)CC[C@]4(C)[C@H]3CC[C@@]21C [Chlormadinone acetate] | 1.26 ± 0.62 | 0.909 ± 0.053 | 0.636 | 1.17 ± 0.093 |
| COc1cc(Cc2cnc(N)nc2N)cc(OC)c1OC [Trimethoprim] | 1.48 ± 0.76 | 0.986 ± 0.013 | 0.727 | 1.05 ± 0.063 |
| C=C[C@H]1CN2CC[C@H]1C[C@@H]2[C@@H](O)c1ccnc2ccc(OC)cc12 [Quinidine hydrochloride monohydrate] | 0.962 ± 0.19 | 1.13 ± 0.084 | 0.75 | 1.01 ± 0.016 |
| CCCc1nn(C)c2c(=O)[nH]c(-c3cc(S(=O)(=O)N4CCN(C)CC4)ccc3OCC)nc12 [Sildenafil] | 1.12 ± 0.37 | 0.928 ± 0.045 | 1 | 0.9607 ± 0.0012 |
| CCOC(=O)C1=C(C)NC(C)=C(C(=O)OC)C1c1cccc(Cl)c1Cl (stereo not given) [Felodipine] | 5.36 ± 2.5 | 0.634 ± 0.029 | 0 | 1.44 ± 0.022 |
| CC(C)NCC(O)c1cc(O)cc(O)c1 (stereo not given) [Metaproterenol sulfate, orciprenaline sulfate] | 1.08 ± 0.74 | 1.02 ± 0.014 | 0.909 | 1.08 ± 0.07 |
| Nc1ccc(S(=O)(=O)c2ccc(N)cc2)cc1 [Dapsone] | 1.08 ± 0.44 | 1.04 ± 0.077 | 0.5 | 1.14 ± 0.042 |
| CC(CCc1ccc(O)cc1)NCCc1ccc(O)c(O)c1 (stereo not given) [Dobutamine hydrochloride] | 0.82 ± 0.23 | 0.999 ± 0.032 | 1 | 0.997 ± 0.078 |
| N[C@@H](C(=O)N[C@@H]1C(=O)N2C(C(=O)O)=C(Cl)CC[C@H]12)c1ccccc1 [Loracarbef] | 1.06 ± 0.25 | 1.08 ± 0.011 | 0.917 | 0.999 ± 0.025 |
| Clc1ccc(CCC(Cn2ccnc2)Sc2c(Cl)cccc2Cl)cc1 (stereo not given) [Butoconazole nitrate] | 2.43 ± 1.2 | 0.767 ± 0.047 | 0 | 1.25 ± 0.056 |
| NS(=O)(=O)c1cc2c(cc1Cl)N=C(CSCc1ccccc1)NS2(=O)=O [Benzthiazide] | 0.917 ± 0.25 | 0.919 ± 0.05 | 0.917 | 0.965 ± 0.028 |
| Cc1ccc2c(c1)c1c3n2CCNC3CCC1 (stereo not given) [Pirlindole mesylate] | 0.876 ± 0.33 | 1.07 ± 0.036 | 0.833 | 0.95 ± 0.0043 |
| CCOC(=O)C1=C(COCCN)NC(C)=C(C(=O)OC)C1c1ccccc1Cl (stereo not given) [Amlodipine] | 0.923 ± 0.2 | 1.03 ± 0.085 | 1 | 0.983 ± 0.029 |
| O=C(O)CCc1nc(-c2ccccc2)c(-c2ccccc2)o1 [Oxaprozin] | 4.33 ± 1.5 | 0.672 ± 0.032 | 0 | 1.87 ± 0.14 |
| CCCCC[C@H](O)/C=C/[C@@H]1[C@@H](C/C=C\CCCC(=O)O)[C@@H](O)C[C@H]1O [Dinoprost trometamol] | 0.881 ± 0.18 | 1.01 ± 0.064 | 0.833 | 0.975 ± 0.043 |
| C[C@H]1C[C@H]2[C@@H]3CCC4=CC(=O)C=C[C@]4(C)[C@@]3(F)[C@@H](O)C[C@]2(C)[C@@]1(O)C(=O)CO [Betamethasone] | 1.2 ± 0.31 | 1.17 ± 0.088 | 0.583 | 1.04 ± 0.053 |
| Cc1cc(=O)oc2cc(O)ccc12 [Hymecromone] | 0.837 ± 0.36 | 1 ± 0.013 | 0.909 | 0.98 ± 0.01 |
| CO[C@@]1(NC(=O)C(C(=O)O)c2ccc(O)cc2)C(=O)N2C(C(=O)O)=C(CSc3nnnn3C)CO[C@@H]21 (stereo not given in full) [Moxalactam disodium salt] | 0.871 ± 0.28 | 1.04 ± 0.014 | 0.917 | 0.984 ± 0.067 |
| CC(=O)OCC(=O)NCCCOc1cccc(CN2CCCCC2)c1 [Roxatidine Acetate hydrochloride] | 1.07 ± 0.37 | 1 ± 0.03 | 0.667 | 1.01 ± 0.06 |
| CC1CCc2c(N3CCC(O)CC3)c(F)cc3c(=O)c(C(=O)O)cn1c23 (stereo not given) [Nadifloxacin] | 1.13 ± 0.33 | 1.01 ± 0.031 | 0.917 | 1.04 ± 0.029 |
| CC(C)(Oc1ccc(C2CC2(Cl)Cl)cc1)C(=O)O (stereo not given) [Ciprofibrate] | 1.25 ± 0.62 | 0.934 ± 0.023 | 0.818 | 1.082 ± 0.0058 |
| CO/N=C(\C(=O)N[C@@H]1C(=O)N2C(C(=O)O)=C(COC(N)=O)CS[C@H]12)c1ccco1 [Cefuroxime sodium salt] | 1.05 ± 0.35 | 0.997 ± 0.025 | 1 | 0.985 ± 0.025 |
| CCCCC1C(=O)N(c2ccccc2)N(c2ccc(O)cc2)C1=O (stereo not given) [Oxyphenbutazone] | 1.27 ± 0.44 | 0.983 ± 0.027 | 1 | 0.998 ± 0.06 |
